# Activity calls are given as the source filed them. Entries that show only a call come without a potency. The call rests on the fitted dose curve; in most records, active means well fitted curve in the direction sought with a large enough effect in the repeat runs; inconclusive means weak or mixed curves; inactive means flat fitted curve, though single readings scatter.
# Test: qHTS assay to test for compound auto fluorescence at 460 nm (blue) in HepG2 cells (AID 720687)
# Conditions: autofluorescence 405/460 nm, 1 h; series mostly up to 91.3 µM
# Excerpt: U.S. Tox21 Program National Center for Advancing Translational Sciences [NCATS] NIH Chemical Genomics Center [NCGC] U.S. Environmental Protection Agency [EPA] National Institutes of Environmental Health Sciences [NIEHS] National Toxicology Program [NTP] U.S. Food and Drug Administration [FDA] Tox21 Assay Overview: Compound auto fluorescence often interferes with screening of the compound library against various biological targets and signaling pathways. Some of these compounds may have fluorophoric properties. Such properties may interfere with the assay outputs resulting in false positives and/or negatives. To decrease such complications and ensure the compound activities are relevant in terms of biological response, the Tox21 10K compound library was screened for auto fluorescence. From the fluorophores used as reporter signals in our screening assays, the auto fluorescence equivalencies of compounds against three fluorophores have been evaluated: Triamterene, Fluorescein and Rose Bengal sodium for blue, green and red fluorescence, respectively. The fluorescence intensities were measured using Excitation/Emission wavelengths at 405/460nm, 485/535nm and 540/590nm for blue, green and red labels, respectively. This assay includes the blue fluorescence data.
# Tox21 Assay Protocol Summary: 2,000 HepG2 cells in 5 uL of culture medium (MEM containing 10% FBS) per well were dispensed into black wall/clear bottom 1536-well plates using a Multidrop Combi Dispenser (ThermoFisher Scientific, Waltham, MA). The assay plates were incubated overnight at 37 C to allow cell attachment to the well bottom, followed by the transfer of 23 nL compound or DMSO vehicle by a pintool work station (Kalypsys , San Diego, CA). After the assay plates were incubated for 1 hr at 37 C and 5% CO2, fluorescence intensities in the assay plates were measured by an Envision (PerkinElmer, Shelton, CT) plate reader using three labels for measuring blue, green and red fluorescence at […] 460, 535 and 590 nm respectively.
Structure (SMILES),Potency,"fluorescence, % of fluorescent control"
c1cc(N(CC2CO2)CC2CO2)ccc1Cc1ccc(N(CC2CO2)CC2CO2)cc1 (stereo not given),inactive,–
CC(=O)Oc1ccc([N+](=O)[O-])cc1CCl,inactive,–
O=c1[nH]ncc2ccccc12,inactive,–
CCOc1cccc(-n2cc(C(=O)N3CCN(c4cc(C(=O)O)c5ccccc5c4)CC3)nc2-c2ccc(C)cc2)c1,inactive,–
Oc1c(I)cc(I)c2cccnc12,inactive,–
COC(=O)CS,inactive,–
N#CCCN(CCO)CCO,inactive,–
O=C1C(=O)c2ccccc2C(O)=C1C1CCC(c2ccc(Cl)cc2)CC1 (stereo not given),–,0.0025% [at 18.6 µM] (inactive)
CC1(C)[C@@H](OC(=O)CCC(=O)O)CC[C@]2(C)[C@H]3C(=O)C=C4[C@@H]5C[C@@](C)(C(=O)O)CC[C@]5(C)CC[C@@]4(C)[C@]3(C)CC[C@@H]12,–,-0.0128% [at 18.6 µM] (inactive)
O=C1c2ccccc2C(=O)c2c(O)c(O)cc(O)c21,inactive,–
CC(C)Nc1cccnc1N1CCN(C(=O)c2cc3cc(NS(C)(=O)=O)ccc3[nH]2)CC1,inactive,–
CN1C[C@H](C(=O)N[C@]2(C)O[C@@]3(O)[C@@H]4CCCN4C(=O)[C@H](Cc4ccccc4)N3C2=O)C[C@@H]2c3cccc4[nH]cc(c34)C[C@H]21,inactive,–
O=C(CCc1ccc(O)cc1)c1c(O)cc(O)cc1O,inactive,–
CCCCCCCCC(CCCCCC)C(=O)O (stereo not given),inactive,–
COc1ncnc(NS(=O)(=O)c2ccc(N)cc2)c1OC,inactive,–
CN1CCCC(CC2c3ccccc3Sc3ccccc32)C1 (stereo not given),–,0.049% [at 18.6 µM] (inactive)
CCOC(=O)c1ccc(OCCN2C[C@H](O)[C@@H](O)[C@H](O)[C@H]2CO)cc1,inactive,–
N#[N+]c1ccc2c(S(=O)(=O)[O-])cccc2c1O,inactive,–
CCCCCCCC/C=C\CCCCCCCCO,inactive,–
CC(O)c1ccccc1 (stereo not given),inactive,–

Structure (SMILES),Potency,"fluorescence, % of fluorescent control"
COc1cc(C(=O)NC2CCN(C)CC2)ccc1Nc1ncc2c(n1)N(C1CCCC1)CC(F)(F)C(=O)N2C,inactive,–
Nc1nc2ccc([N+](=O)[O-])cc2s1,inactive,–
CO/N=C(/C(=O)N[C@@H]1C(=O)N2C(C(=O)O)=C(COC(N)=O)CS[C@H]12)c1ccco1,inactive,–
C[C@@H](CN(C)C)CN1c2ccccc2Sc2ccccc21,–,-0.0799% [at 18.6 µM] (inactive)
C/C=C(/C(=C/C)c1ccc(O)cc1)c1ccc(O)cc1,–,0.0165% [at 18.6 µM] (inactive)
CN1C(C(=O)Nc2ccccn2)=C(O)c2sccc2S1(=O)=O,–,0.333% [at 18.6 µM] (inactive)
O=C1c2ccccc2C(=O)C1c1nc2ccccc2c(Br)c1O,inactive,–
CC(=O)OCCN(CCOC(C)=O)c1ccc(N=Nc2ccc([N+](=O)[O-])cc2C#N)cc1,inactive,–
C=CC(=O)OCC1CC2CC1C1CCC(COC(=O)C=C)C21 (stereo not given),inactive,–
C[C@@]12CCC[C@H]1[C@@H]1CC[C@H]3C[C@@H](O)CC[C@]3(C)[C@H]1CC2,inactive,–
COC(=O)CCS,inactive,–
CN1CCCN=C1COC(=O)C(O)(c1ccccc1)C1CCCCC1 (stereo not given),inactive,–
O=C(/C=C/c1ccccc1)OCCc1ccccc1,inactive,–
COc1cc(Nc2c(C#N)cnc3cc(OCCCN4CCN(C)CC4)c(OC)cc23)c(Cl)cc1Cl,inactive,–
Oc1cccc(Nc2ccccc2)c1,inactive,–
CCCCCCCCN,inactive,–
Nc1ncnc2c1ncn2[C@H]1CC[C@@H](CO)O1,inactive,–
CC=C(Cl)Cl,inactive,–
C=C/C(C)=C/C/C=C(\C)CCC=C(C)C,inactive,–
O=C1c2ccccc2C(=O)C1c1ccc(Br)cc1,inactive,–
